Screening data deposited in PubChem BioAssay by several laboratories.
A selection: hits, their analogues and other compounds. The true share with any hit is near 27%.
sEH inhibitor – soluble epoxide hydrolase (human) inhibition; P34913; recombinant human sEH enzymatic activity assay; inhibition, % at 2 µM; 0.34% of 91,000 active; AID 707; in the data active means inhibition above about 80%
CYP2C19 inhib – inhibitors of human CYP2C19; P33261; inhibition, % at 5 µM; 21% of 96,000 active; CYP2C19 Supersomes, luciferin-H EGE luminescence, 30 min; AID 778;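 active means CYP2C19 inhibition above a set limit at 5 µM in the primary screen, cut at about 50% in these data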
Target sequence (P33261 whole entry, looked up): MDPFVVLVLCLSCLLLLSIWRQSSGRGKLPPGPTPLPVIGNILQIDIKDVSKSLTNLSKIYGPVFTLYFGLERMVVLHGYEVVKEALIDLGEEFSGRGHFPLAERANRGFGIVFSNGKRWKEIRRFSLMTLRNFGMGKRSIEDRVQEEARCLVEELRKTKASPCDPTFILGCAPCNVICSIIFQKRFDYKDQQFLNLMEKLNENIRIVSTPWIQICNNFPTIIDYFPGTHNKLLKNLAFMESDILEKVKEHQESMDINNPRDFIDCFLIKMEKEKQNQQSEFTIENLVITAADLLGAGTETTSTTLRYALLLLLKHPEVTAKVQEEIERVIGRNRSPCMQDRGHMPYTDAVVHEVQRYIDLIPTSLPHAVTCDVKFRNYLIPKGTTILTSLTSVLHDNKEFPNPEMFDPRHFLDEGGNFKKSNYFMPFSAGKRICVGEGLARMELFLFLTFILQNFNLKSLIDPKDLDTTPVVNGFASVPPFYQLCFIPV
CYP2C9 activ – CYP2C9 (human) activation. 1.4% of 96,000 active. P11712. activation factor at 5 µM. recombinant CYP2C9, luciferin-H conversion, luminescence; active compounds read high; factor 1 = untreated enzyme, 0 = blocked;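 active means activation factor of 2 or more for CYP2C9 at a 5 µM dose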
sEH act – increases human soluble epoxide hydrolase activity; P34913; purified human sEH enzymatic activity, activator screen; activation, % at 2 µM; 0.04% of 91,000 active; in the data active means activation above about 37%
CYP2C19 activ – cytochrome P450 2C19 (human) activation; P33261; recombinant CYP2C19, luciferin-H EGE luminescence; active compounds read high; 0 = fully inhibited enzyme, 1 = untreated enzyme; activation factor at 5 µM; 96,000 tested, under 10 active; AID 1025;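 active means activation factor of at least 2 at 5 µM in the primary screen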
CYP2C9 inhib – human CYP2C9 inhibition. AID 777. inhibition, % at 5 µM. CYP2C9 Supersomes, luciferin-H conversion, luminescence. 20% of 96,000 active;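 active means blocking of liver enzyme CYP2C9 beyond about 50% at 5 µM, limit read from the data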
A number is an active result.

Screening CCS(=O)(=O)n1nc(-c2ccco2)nc1SC returned sEH inhibitor inactive, CYP2C19 inhib inactive, CYP2C9 activ inactive, sEH act inactive, CYP2C19 activ inactive and CYP2C9 inhib inactive.
Screening COc1ccc(-c2noc(CSc3nc(-c4ccccc4)cc(=O)[nH]3)n2)cc1OC returned sEH inhibitor inactive, CYP2C19 inhib inactive, CYP2C9 activ inactive, sEH act inactive, CYP2C19 activ inactive and CYP2C9 inhib 60.
Cc1cccc(-c2nnc(SCC#N)n2Cc2ccccc2)c1 was read as sEH inhibitor inactive, CYP2C19 inhib 77, CYP2C9 activ inactive, sEH act inactive, CYP2C19 activ inactive and CYP2C9 inhib 51.
Screening CCCCC(=O)NC(c1ccc(OC)c(OC)c1)c1c(O)ccc2ccccc12 (stereo unspecified) returned sEH inhibitor inactive, CYP2C19 inhib 63.1, CYP2C9 activ inactive, sEH act inactive, CYP2C19 activ inactive and CYP2C9 inhib 88.4.
For Cc1ccc(C(=O)N2CCSCC2)cc1 the results were sEH inhibitor inactive, CYP2C19 inhib inactive, CYP2C9 activ inactive, sEH act inactive, CYP2C19 activ inactive and CYP2C9 inhib inactive.
O=C(O)COc1c(F)c(F)c(C(F)(F)F)c(F)c1F was read as CYP2C19 inhib inactive, CYP2C9 activ inactive, CYP2C19 activ inactive and CYP2C9 inhib inactive.
CCOC(=O)C1CCN(C(=O)c2cc3c(-c4ccc(OC)c(OC)c4)nn(C)c3s2)CC1 was read as sEH inhibitor inactive, CYP2C19 inhib 92, CYP2C9 activ inactive, sEH act inactive, CYP2C19 activ inactive and CYP2C9 inhib 95.
Screening CCCCCn1c(N)c(C#N)c2nc3ccccc3nc21 returned sEH inhibitor inactive, CYP2C19 inhib 61.9, CYP2C9 activ inactive, sEH act inactive, CYP2C19 activ inactive and CYP2C9 inhib inactive.
Screening CCCCN(C)C(=O)c1sc2ncn(CC)c(=O)c2c1C returned sEH inhibitor inactive, CYP2C19 inhib inactive, CYP2C9 activ inactive, sEH act inactive, CYP2C19 activ inactive and CYP2C9 inhib inactive.
`C=CCN1C(=O)C2C(C(=O)NC)C3(C)C=CC2(O3)C1C(=O)NCc1ccc(OC)cc1` (stereo unspecified) gave CYP2C19 inhib inactive, CYP2C9 activ inactive, CYP2C19 activ inactive and CYP2C9 inhib inactive.
For C=CCSc1nc2c(c(=O)n(C)c(=O)n2C)n1CC the results were sEH inhibitor inactive, CYP2C19 inhib inactive, CYP2C9 activ inactive, sEH act inactive, CYP2C19 activ inactive and CYP2C9 inhib inactive.
Screening CC1CCN(CC(O)COC2CCC(C(C)(C)C)CC2)CC1 (stereo unspecified) returned sEH inhibitor inactive, CYP2C19 inhib inactive, CYP2C9 activ inactive, sEH act inactive, CYP2C19 activ inactive and CYP2C9 inhib inactive.
For O=C(Cc1ccccc1)N/N=C/c1ccccc1OCc1ccc(Cl)cc1 the results were sEH inhibitor inactive, CYP2C19 inhib inactive, CYP2C9 activ inactive, sEH act inactive, CYP2C19 activ inactive and CYP2C9 inhib 62.
`COc1cccc(CNC(=O)Cn2cc3c(n2)CCCCC3)c1` gave sEH inhibitor inactive, CYP2C19 inhib 92, CYP2C9 activ 2.4, sEH act inactive, CYP2C19 activ inactive and CYP2C9 inhib inactive.
O=C(NC1CCCCC1)C(c1ccc2ncccc2c1)N(Cc1ccccc1)C(=O)c1cccs1 (stereo unspecified) was read as sEH inhibitor inactive, CYP2C19 inhib inactive, CYP2C9 activ inactive, sEH act inactive, CYP2C19 activ inactive and CYP2C9 inhib 73.
Screening COc1ccccc1CC(NC(C)=O)C(=O)N1CCN(C(=O)Nc2ccccc2Cl)CC1 (stereo unspecified) returned sEH inhibitor inactive, CYP2C19 inhib inactive, CYP2C9 activ inactive, sEH act inactive, CYP2C19 activ inactive and CYP2C9 inhib inactive.
CCC(=O)NC(=S)Nc1ccc(S(=O)(=O)NC(C)C)cc1 was read as sEH inhibitor inactive, CYP2C19 inhib inactive, CYP2C9 activ inactive, sEH act inactive, CYP2C19 activ inactive and CYP2C9 inhib inactive.
For COC(=O)c1ccccc1NC(=O)N1CCN(C(=O)c2ccco2)CC1 the results were CYP2C19 inhib 52.1, CYP2C9 activ inactive, CYP2C19 activ inactive and CYP2C9 inhib inactive.
For CCC(C(=O)Nc1nc(C)cs1)c1ccccc1 (stereo unspecified) the results were sEH inhibitor inactive, CYP2C19 inhib inactive, CYP2C9 activ inactive, sEH act inactive, CYP2C19 activ inactive and CYP2C9 inhib inactive.
For CCOc1ccc(NC(=O)C2CC(=O)N(C)C(=Nc3ccc4c(c3)OCO4)S2)cc1 (stereo unspecified) the results were sEH inhibitor inactive, CYP2C19 inhib inactive, CYP2C9 activ inactive, sEH act inactive, CYP2C19 activ inactive and CYP2C9 inhib inactive.
For S=C(c1ccccc1)N(c1ccccc1)c1ccccc1 the results were sEH inhibitor inactive, CYP2C19 inhib 94, CYP2C9 activ inactive, sEH act inactive, CYP2C19 activ inactive and CYP2C9 inhib inactive.
COc1ccc(S(=O)(=O)N2CCOCC2)cc1Cl was read as sEH inhibitor inactive, CYP2C19 inhib 59, CYP2C9 activ 3.3, sEH act inactive, CYP2C19 activ inactive and CYP2C9 inhib inactive.
`CCOC(=O)N1CCC(N(CCOC)C(=O)Nc2ccc(Cl)cc2)CC1` gave CYP2C19 inhib inactive, CYP2C9 activ inactive, CYP2C19 activ inactive and CYP2C9 inhib inactive.
`CC(C(=O)NC1CCCC1)N(Cc1ccc2c(c1)OCO2)C(=O)c1snc(C(N)=O)c1N` (stereo unspecified) gave sEH inhibitor inactive, CYP2C19 inhib 99.4, CYP2C9 activ inactive, sEH act inactive, CYP2C19 activ inactive and CYP2C9 inhib 81.8.
`Cc1ccc(N(C)C(=O)N2CCN(S(=O)(=O)c3c(C)cc(C)cc3C)CC2)cc1` gave sEH inhibitor inactive, CYP2C19 inhib 64.2, CYP2C9 activ inactive, sEH act inactive, CYP2C19 activ inactive and CYP2C9 inhib 74.9.
For CCN(CC(F)(F)C(F)F)S(=O)(=O)c1ccc(NC(=O)OC)cc1 the results were sEH inhibitor inactive, CYP2C19 inhib inactive, CYP2C9 activ inactive, sEH act inactive, CYP2C19 activ inactive and CYP2C9 inhib inactive.
Screening Nc1nc2nc(SCC(=O)N3CCCc4ccccc43)[nH]c2c(=O)[nH]1 returned sEH inhibitor inactive, CYP2C19 inhib inactive, CYP2C9 activ inactive, sEH act inactive, CYP2C19 activ inactive and CYP2C9 inhib inactive.
Cc1oc(-c2ccccc2)cc1C(=O)Nc1ccccc1 was read as sEH inhibitor inactive, CYP2C19 inhib inactive, CYP2C9 activ inactive, sEH act inactive, CYP2C19 activ inactive and CYP2C9 inhib inactive.
`O=C(CSc1cccc[n+]1[O-])c1cc2ccccc2o1` gave CYP2C19 inhib inactive, CYP2C9 activ inactive, CYP2C19 activ inactive and CYP2C9 inhib inactive.
`COc1cccc(-c2nc(NCc3ccco3)c3ccccc3n2)c1O` gave sEH inhibitor inactive and sEH act inactive.
`NC(=O)c1nsc(C(=O)N(CC(=O)NCc2ccc3c(c2)OCO3)C2CCCCC2)c1N` gave sEH inhibitor inactive, CYP2C19 inhib 86.4, CYP2C9 activ inactive, sEH act inactive, CYP2C19 activ inactive and CYP2C9 inhib inactive.
COc1cc(C2C(C#N)=C(N)Oc3n[nH]c(C)c32)ccc1OC(=O)c1ccccc1 (stereo unspecified) was read as sEH inhibitor inactive, CYP2C19 inhib inactive, CYP2C9 activ inactive, sEH act inactive, CYP2C19 activ inactive and CYP2C9 inhib inactive.
